We go through 40 compounds from the supplement of paper PMC7156485.

“And” between values parts separate entries of the source, which are not always exact repeats. Equal entries are not always repeated. Structures can show the parent of a compound that is named as a salt. ± gives the standard deviation of the averaged measurements.
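Note: TDF denotes transformed human dermal fibroblasts of mesenchymal origin.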

In the experiment the test system is TDF. Put plainly: cell number relative to DMSO (% of DMSO); higher = more cells (less growth inhibition / toxicity). The following applies: concentration: 10 µM; 24 h. In outline:
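Cell number or H1.0 nuclear intensity appears as percent of the plate control, based on the median of replicates. Measurements came from HCC1569 and TDF cells exposed in triplicate to compounds at 10 µM for 24 h at 37 °C, then imaged in six fields per well at ×10. Positional effects were smoothed out of HCC1569 values.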
`O=C(Nc1ccc(Oc2ccnc3[nH]ccc23)c(F)c1)c1cccn(-c2ccc(F)cc2)c1=O` returned a cell number of 103.
With `CCCCCC=CCC=CCC=CCCCCC(=O)O` [γ-Linolenic acid (18:3 n-6)], the cell number came to 96.9.
In the case of `CCCCCCCCC(O)C=CC=CC=CC(O)CCCC(=O)O` (stereo not given) [Leukotriene B3] it was 93.8; in that of `Cc1nc(Nc2ncc(C(=O)Nc3c(C)cccc3Cl)s2)cc(N2CCN(CCO)CC2)n1` [Dasatinib], 93.4; in that of `O=C1NC(=O)C(c2cn(CCCn3ccnc3)c3ccccc23)=C1Nc1ccccc1` [PKCb Inhibitor], 113.
Next, `O=C(CCCN1CCC(O)(c2ccc(Cl)cc2)CC1)c1ccc(F)cc1` [Haloperidol]: 92.6 ± 3.7; `CCCCCC(O)C=CC1C2CC(CO2)C1CC=CCCCC(=O)O` (stereo not given): 107.
Next, `CC(C)(C)NCC(O)c1ccc(O)c(CO)c1` (stereo not given) [Salbutamol]: 99.3.
As to `NC1CONC1=O` [L-Cycloserine], the cell number is 102 ± 2.1.
Next, `CC(C)CCNC(C)C1CCC2C3CC=C4CC(O)CCC4(C)C3CCC12C` (stereo not given) [22-Azacholesterol]: 98.5; `CNC(=C[N+](=O)[O-])NCCSCc1ccc(CN(C)C)o1.Cl` [Ranitidine hydrochloride]: 113.
In the case of `COc1ccc(-c2cc(=S)ss2)cc1` [Anethole-trithione] it was 92.7; in that of `CNC(=O)C1OC(n2cnc3c(NCc4cccc(I)c4)ncnc32)C(O)C1O` (stereo not given), 114.
In the case of `COc1ccc2c(c1)c(CC(=O)Nc1ccc(NC(C)=O)cc1)c(C)n2C(=O)c1ccc(Cl)cc1` [N-(4-acetamidophenyl)indomethacinamide] it was 70.1; in that of `CN1CCN(CC(=O)N2c3ccccc3C(=O)Nc3cccnc32)CC1.Cl.Cl` [Pirenzepine.2HCl], 106; in that of `CN1CCN(c2ccc3c(c2)NC(=C2C(=O)N=c4cccc(F)c4=C2N)N3)CC1`, 72.6.
Compound `CCCCCC(O)C=CC1C(O)CC(O)C1CCCCCCC(=O)O` (stereo not given) [Prostaglandin F1a] returned a cell number of 101.
Next, `COc1cc2c(cc1O)CCC1C2CCC2(C)C(O)CCC12` (stereo not given) [2-methoxyestradiol]: 11.5; `CC(C)(C)c1ccc(S(=O)(=O)C=CC#N)cc1`: 92.1; `CCCCCC=CCC(O)C=CC=CCCC(=O)O` [Tetranor-12(R)-HETE]: 93.9.
`C#CCCCCCCCCCCCCCCCC(=O)O` [17-Octadecynoic acid] gave a cell number of 99.7.
In the case of `CC12CCC(=O)C=C1CCC1C2C(O)CC2(C)C1CCC2(O)C(=O)COC(=O)CCC(=O)[O-].[Na+]` (stereo not given) [Hydrocortisone 21-hemisuccinate sodium] it was 99.5; in that of `OCc1c[nH]c2ccccc12` [Indole-3-carbinol], 109.
Next, `Cl.NC1C=CC=C(C(=O)O)C1` (stereo not given) [Gabaculine hydrochloride]: 108; `CCCNC1CCc2nc(N)sc2C1` (stereo not given) [Pramipexole]: 97.5; `COc1ccccc1N1CCN(CCN(C(=O)C2CCCCC2)c2ccccn2)CC1.O=C(O)C=CC(=O)O`: 102.
`CC(C(O)c1ccc(O)cc1)N1CCC(Cc2ccccc2)CC1` (stereo not given) [Ifenprodil tartrate] came in with a cell number of 102.
In the case of `Nc1ncnc2n[nH]c(Nc3ccc(F)cc3)c12` it was 102; in that of `CCCCCCC(O)CC=CCCCCCCCC(=O)O` (stereo not given) [Ricinoleic acid], 104.
Next, `Cc1ccc(NC(=O)c2cccc(N(C)C)c2)cc1NC(=O)c1ccc(O)cc1`: 100 and 94.1; `NCCC(O)(P(=O)([O-])O)P(=O)([O-])O.O.O.O.O.O.[Na+].[Na+]` [Pamidronate.2Na.5H2O]: 96.8.
In the case of `O=C(O)Cc1c[nH]c2ccc(O)cc12` [5-Hydroxyindolacetic acid] it was 99.5; in that of `CCCCc1oc2ccccc2c1C(=O)c1cc(I)c(OCCN(CC)CC)c(I)c1.Cl` [Amiodarone hydrochloride], 92; in that of `COc1cc(C(=O)OCCC[NH+]2CCC[NH+](CCCOC(=O)c3cc(OC)c(OC)c(OC)c3)CC2)cc(OC)c1OC.[Cl-].[Cl-]` [Dilazep hydrochloride], 90.1.
With `CCNC(=O)CC[C@H](N)C(=O)O` [L-Theanine], the cell number is 103.
As for `CCCC1OC2CC3C4CCC5=CC(=O)C=CC5(C)C4C(O)CC3(C)C2(C(=O)CO)O1` (stereo not given) [Budesonide], the cell number came out at 94.1.
As for `Cl.NCCc1ccc(O)c(O)c1` [Dopamine hydrochloride], the cell number turned out to be 100.
Compound `CN1C(CC(=O)c2ccccc2)CCCC1CC(O)c1ccccc1` (stereo not given) [Lobeline] had a cell number of 102.
As to `Cl.c1ccc(C2CN3CCSC3=N2)cc1` (single isomer, unassigned; (-)) [(-)-Tetramisole hydrochloride], the cell number was determined as 97.3.
Turning to `NCCS(=O)O` [Hypotaurine], the cell number was 106.
